Results taken from PubChem BioAssay (NCI).
Compounds without any hit were thinned out: in the full panel of roughly 79,000, 15% have a hit. Active and inactive are the calls of the source. No stated cut-off is given here; in the data, active means growth inhibition above about 70%; inactive means the rest.

Key:
[1] = NCI Yeast Anticancer Drug Screen. Data for the rad52 strain (AID 147);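 further: 0% = growth of vehicle-treated control cultures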; settings: S. cerevisiae rad52 mutant growth inhibition, stronger effect = higher value
In short: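 Here a repair-compromised yeast strain receives each compound; its growth is then quantified and normalised to vehicle-only controls.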

[2] = NCI Yeast Anticancer Drug Screen. Data for the wt1 strain (AID 149);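 further: 0% = growth of vehicle-treated wt1 cultures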; settings: S. cerevisiae wt1 strain (SPY 50644) growth inhibition, stronger effect = higher value
In short: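 Readout: yeast growth inhibition, normalised to vehicle controls, in the wt1 strain exposed to test compounds.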

[3] = NCI Yeast Anticancer Drug Screen. Data for the rad50EPP+ strain (AID 151);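 further: 0% = growth of vehicle-treated control cultures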; settings: S. cerevisiae rad50 mutant strain, stronger effect = higher value
In short: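 Read-out is yeast growth inhibition relative to vehicle; cells used were the rad50EPP+ strain.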

[4] = NCI Yeast Anticancer Drug Screen. Data for the mgt1 strain (AID 153); settings: S. cerevisiae mgt1 mutant growth inhibition, stronger effect = higher value
In short: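 Measured: inhibition of mgt1 yeast growth by compound, normalized to vehicle-treated cultures.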

[5] = NCI Yeast Anticancer Drug Screen. Data for the rad50 strain (AID 155);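 further: 0% = growth of vehicle-only cultures of the same strain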; settings: S. cerevisiae rad50 strain growth inhibition, stronger effect = higher value
In short: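 Compounds were tested on a yeast strain with an engineered DNA damage repair alteration; the reported value is growth inhibition normalised to vehicle treatment.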

[6] = NCI Yeast Anticancer Drug Screen. Data for the mec2-1 strain (AID 157); settings: S. cerevisiae mec2-1 strain, stronger effect = higher value
In short: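 Using mec2-1 yeast: add compound, measure growth, express inhibition versus vehicle-treated cultures.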

[7] = NCI Yeast Anticancer Drug Screen. Data for the rad14 strain (AID 159);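 further: 0% = growth of vehicle-treated control cultures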; settings: S. cerevisiae rad14 strain growth inhibition, stronger effect = higher value
In short: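 Compound-treated yeast with a defined DNA-repair lesion; growth inhibition normalised to vehicle-treated cultures.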

[8] = NCI Yeast Anticancer Drug Screen. Data for the sgs1 mgt1 strain (AID 161);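 further: 0% = growth of cultures given vehicle only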; settings: S. cerevisiae sgs1 mgt1 strain, stronger effect = higher value
In short: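 Growth of a repair-deficient yeast mutant was monitored after compound treatment and expressed as inhibition relative to vehicle-treated cultures.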

[9] = NCI Yeast Anticancer Drug Screen. Data for the CLN2oe strain (AID 163);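 further: 0% = growth of vehicle-only control cultures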; settings: S. cerevisiae CLN2oe strain, stronger effect = higher value
In short: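 Whole-cell yeast growth assay. A strain engineered for altered cell-cycle control received compound, and inhibition relative to vehicle-treated cultures was recorded.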

[10] = NCI Yeast Anticancer Drug Screen. Data for the cln2 rad14 strain (AID 165);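 further: 0% = growth equal to vehicle treated cultures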; settings: S. cerevisiae cln2 rad14 strain, stronger effect = higher value
In short: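 Yeast strain cln2 rad14, bearing defects in cell cycle control and DNA repair, serves as the test system; values reflect growth inhibition compared with vehicle.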

[11] = NCI Yeast Anticancer Drug Screen. Data for the bub3 strain (AID 167); settings: S. cerevisiae bub3 mutant strain, stronger effect = higher value
In short: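 Growth of a checkpoint-deficient yeast mutant is measured after compound exposure. Values represent inhibition relative to vehicle.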

[12] = NCI Yeast Anticancer Drug Screen. Data for the wt2 strain (AID 169);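 further: 0% = growth of vehicle-treated yeast cultures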; settings: S. cerevisiae wt2 strain growth inhibition, stronger effect = higher value
In short: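 Treated yeast vs. vehicle-treated yeast: growth inhibition determined.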

[13] = NCI Yeast Anticancer Drug Screen. Data for the mlh1 strain (AID 171);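 further: 0% = growth of vehicle-treated control cultures of the same strain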; settings: S. cerevisiae mlh1 strain growth inhibition, stronger effect = higher value
In short: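 A yeast strain with a defined genetic lesion serves as the test organism. Cultures receive compound or vehicle, and growth is measured.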

[14] = NCI Yeast Anticancer Drug Screen. Data for the sgs1 strain (AID 173);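 further: 0% = growth of vehicle-only control cultures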; settings: S. cerevisiae sgs1 mutant, stronger effect = higher value
In short: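 A genetically defined yeast mutant is incubated with the test compound, and its growth is compared to that of the same strain given vehicle.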

[15] = NCI Yeast Anticancer Drug Screen. Data for the mlh1 rad18 strain (AID 175); settings: S. cerevisiae mlh1 rad18 strain growth inhibition, stronger effect = higher value
In short: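 Steps: expose repair-defective yeast to compound; measure growth; express inhibition against vehicle-treated controls.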

[16] = NCI Yeast Anticancer Drug Screen. Data for the rad18 strain (AID 177); settings: S. cerevisiae rad18 mutant growth inhibition, stronger effect = higher value
In short: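 Measured value is growth inhibition of a yeast strain bearing a DNA repair alteration, referenced to vehicle-treated cells.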

[17] = at 5.0 µM (retest, dose inferred, filed as 0.5)
[18] = at 50.0 µM (retest, dose inferred, filed as 5.0)

Measured: growth inhibition

CN(C)c1ccc(C2CC(C)(O)Oc3cc4c(cc32)OCO4)cc1 (stereo unspecified)
active: [1]; at 100.0 µM 70% | [5]; [18] 77% | [8]; [18] 83% | [11]; [18] 79% | [14]; at 100.0 µM 87% | [15]; [18] 93% | [16]; at 11.0 µM 89% | [16]; at 33.0 µM 92% | [16]; at 100.0 µM 95%
inactive: [1]; at 1.2 µM -1% | [1]; at 3.7 µM -1% | [1]; at 11.0 µM 10% | [1]; at 33.0 µM 28% | [2]; at 1.2 µM 0% | [2]; at 3.7 µM 5% | [2]; at 11.0 µM 1% | [2]; at 33.0 µM 1% | [2]; at 100.0 µM 7% | [3]; at 1.2 µM 2% | [3]; at 3.7 µM 4% | [3]; at 11.0 µM 20% | [3]; at 33.0 µM 36% | [3]; at 100.0 µM 59% | [4]; at 1.2 µM -2% | [4]; at 3.7 µM -3% | [4]; at 11.0 µM 0% | [4]; at 33.0 µM 4% | [4]; at 100.0 µM 48% | [5]; at 1.2 µM -1% | [5]; at 3.7 µM -2% | [5]; [17] 10% | [5]; at 11.0 µM 5% | [5]; at 33.0 µM 12% | [5]; at 50.0 µM 24.6% | [5]; at 100.0 µM 40% | [6]; at 1.2 µM -6% | [6]; at 3.7 µM 0% | [6]; [17] -20% | [6]; at 11.0 µM 2% | [6]; at 33.0 µM 4% | [6]; [18] 12% | [6]; at 50.0 µM 14.3% | [6]; at 100.0 µM 29% | [7]; at 1.2 µM -1% | [7]; at 3.7 µM 1% | [7]; at 11.0 µM 9% | [7]; at 33.0 µM 27% | [7]; at 100.0 µM 58% | [8]; [17] 2% | [8]; at 50.0 µM 34.7% | [9]; at 1.2 µM -5% | [9]; at 3.7 µM -16% | [9]; at 11.0 µM 4% | [9]; at 33.0 µM -3% | [9]; at 100.0 µM 16% | [10]; [17] 1% | [10]; [18] 37% | [10]; at 50.0 µM 21.3% | [11]; at 1.2 µM -5% | [11]; at 3.7 µM -3% | [11]; [17] 18% | [11]; at 11.0 µM 3% | [11]; at 33.0 µM 10% | [11]; at 50.0 µM 27.9% | [11]; at 100.0 µM 16% | [12]; at 1.2 µM -1% | [12]; at 3.7 µM -2% | [12]; at 11.0 µM -1% | [12]; at 33.0 µM 7% | [12]; at 100.0 µM 46% | [13]; at 1.2 µM -3% | [13]; at 3.7 µM 0% | [13]; at 11.0 µM 2% | [13]; at 33.0 µM 11% | [13]; at 100.0 µM 41% | [14]; at 1.2 µM -1% | [14]; at 3.7 µM 7% | [14]; at 11.0 µM 23% | [14]; at 33.0 µM 55% | [15]; [17] 23% | [15]; at 50.0 µM 43.5% | [16]; at 1.2 µM 24% | [16]; at 3.7 µM 57%

CN(C)CCNc1ccc2ncnc3c2c1C(=O)c1ccccc1-3
inactive: [2]; at 1.2 µM 7% | [2]; at 3.7 µM 8% | [2]; at 11.0 µM 15% | [2]; at 33.0 µM 28% | [2]; at 100.0 µM 34% | [4]; at 1.2 µM 2% | [4]; at 3.7 µM 6% | [4]; at 11.0 µM 22% | [4]; at 33.0 µM 25% | [4]; at 100.0 µM 38% | [6]; at 1.2 µM 22% | [6]; at 3.7 µM 21% | [6]; [17] 15% | [6]; at 11.0 µM 32% | [6]; at 33.0 µM 45% | [6]; [18] 48% | [6]; at 50.0 µM 68.6% | [6]; at 100.0 µM 53% | [7]; at 1.2 µM 16% | [7]; at 3.7 µM 15% | [7]; at 11.0 µM 20% | [7]; at 33.0 µM 37% | [7]; at 100.0 µM 44% | [8]; [17] -21% | [8]; [18] 56% | [9]; at 1.2 µM 5% | [9]; at 3.7 µM 8% | [9]; at 11.0 µM 26% | [9]; at 33.0 µM 59% | [10]; [17] 2% | [10]; [18] 51% | [10]; at 50.0 µM 66.9% | [11]; at 1.2 µM -8% | [11]; at 3.7 µM -2% | [11]; [17] 33% | [11]; at 11.0 µM 11% | [11]; at 33.0 µM 21% | [11]; [18] 31% | [11]; at 100.0 µM 36% | [12]; at 1.2 µM 8% | [12]; at 3.7 µM 10% | [12]; at 11.0 µM 20% | [12]; at 33.0 µM 49% | [12]; at 100.0 µM 56% | [13]; at 1.2 µM 10% | [13]; at 3.7 µM 14% | [13]; at 11.0 µM 28% | [13]; at 33.0 µM 41% | [13]; at 100.0 µM 46% | [14]; at 1.2 µM 9% | [14]; at 3.7 µM 8% | [14]; at 11.0 µM 24% | [14]; at 33.0 µM 54% | [14]; at 100.0 µM 61% | [15]; [17] -13% | [15]; at 50.0 µM 65.5% | [16]; at 1.2 µM 11% | [16]; at 3.7 µM 12% | [16]; at 11.0 µM 25% | [16]; at 33.0 µM 61%
active: [1]; at 1.2 µM 95% | [1]; at 3.7 µM 94% | [1]; at 11.0 µM 96% | [1]; at 33.0 µM 97% | [1]; at 100.0 µM 96% | [3]; at 1.2 µM 90% | [3]; at 3.7 µM 90% | [3]; at 11.0 µM 93% | [3]; at 33.0 µM 95% | [3]; at 100.0 µM 95% | [5]; at 1.2 µM 94% | [5]; at 3.7 µM 95% | [5]; [17] 84% | [5]; at 11.0 µM 96% | [5]; at 33.0 µM 96% | [5]; [18] 97% | [5]; at 50.0 µM 76% | [5]; at 100.0 µM 96% | [8]; at 50.0 µM 77.4% | [9]; at 100.0 µM 74% | [11]; at 50.0 µM 74.2% | [15]; [18] 81% | [16]; at 100.0 µM 75%
